Screening results (PubChem BioAssay)
Compounds with a hit are over-represented: about 18% of the library has one in this group of screens.
DT40 TDP1 CPT: growth inhibition of DT40 Tdp1-/-;hTDP1 cells with camptothecin (screen for TDP1 inhibitors); chicken DT40 Tdp1-/-;hTDP1 cells + 20 nM CPT, ATP luminescence, 48 h; Potency, µM (highest dose often 46.2 µM), inactives show top-dose activity change, negative = growth inhibition, usual class: inhibitors; 12% of 420,000 active; AID 686979; also: nearly all actives have a fitted effect of over 55% in size
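Cell growth measured by CellTiter-Glo luminescence after a minimum 48 h, 37 C compound exposure with 20 nM CPT in Tdp1-knockout DT40 cells stably expressing hTDP1, seeded 400/well; qHTS titration format.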
TDP1 cell noCPT: qHTS for Inhibitors of human tyrosyl-DNA phosphodiesterase 1 (TDP1): qHTS in cells in absence of CPT | DT40 Tdp1-/- hTDP1 cells, no CPT, ATP luminescence, 48 h | Potency, µM (series often up to 46.2 µM), without a hit: at the highest dose activity change, negative = growth inhibition, actives largely listed as inhibitors | 15% of 420,000 active; also: nearly all actives have a fitted effect of over 55% in size
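Seeded 400 DT40-hTDP1 cells/well (vehicle DMSO, no 20 nM CPT); pinned compounds; ≥48 hr at 37 °C; CellTiter-Glo luminescence as viability measure.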
PLK1 PBD block: inhibitors of human PLK1 polo-box domain binding | P53350 | Plk1 PBD binding of FITC phosphopeptide, fluorescence polarization | Potency, µM, without a hit: max response, negative = inhibition, hits mostly inhibitors | 2.8% of 360,000 active | AID 720504; also: series mostly up to about 57 µM; nearly all actives have a fitted effect of over 65% in size
VDR inh: blocks the human vitamin D receptor | P11473 | VDR-SRC2-3 peptide fluorescence polarization, 2 h | Potency, µM, without a hit: max response, negative = inhibition, actives largely listed as inhibitors | 0.93% of 400,000 active
Target sequence (P11473 whole entry, looked up): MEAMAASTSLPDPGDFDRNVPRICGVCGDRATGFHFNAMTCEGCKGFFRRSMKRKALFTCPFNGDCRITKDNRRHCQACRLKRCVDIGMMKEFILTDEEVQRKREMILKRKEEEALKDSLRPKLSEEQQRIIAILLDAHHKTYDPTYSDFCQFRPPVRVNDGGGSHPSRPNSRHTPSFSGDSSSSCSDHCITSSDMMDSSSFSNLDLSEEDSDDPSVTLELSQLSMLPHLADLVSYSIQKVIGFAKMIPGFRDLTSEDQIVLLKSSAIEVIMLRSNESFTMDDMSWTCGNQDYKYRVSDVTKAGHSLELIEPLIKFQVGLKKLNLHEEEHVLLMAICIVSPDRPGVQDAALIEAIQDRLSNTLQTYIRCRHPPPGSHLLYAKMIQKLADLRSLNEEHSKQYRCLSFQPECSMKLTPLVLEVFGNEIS
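FP read-out; VDR + SRC2-3 coactivator peptide; 23 nl compound by pintool; 2 h RT incubation; reagents held at 4 deg C, protected from light.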
GCN5L2 inh: blocks human GCN5L2 histone acetyltransferase; GCN5L2 HAT assay, ThioGlo1 CoA-SH fluorescence; Potency, µM (series often up to 58.9 µM), for the others: top-dose activity change, negative = inhibition, most hits filed as inhibitors; 0.21% of 390,000 active; AID 504327
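Fluorescence readout, Ex340nm/Em540nm: ThioGlo1 (50uM final) reacts with free CoA thiol released as 20nM GCN5L2 acetylates H3(1-25) peptide (75uM) using acetyl-CoA (70uM). Compound and enzyme sat 15 min beforehand; 20 min room-temperature reaction.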
TDP1 inh: blocks human tyrosyl-DNA phosphodiesterase 1; Q9NUW8; 0.28% of 350,000 active; AID 485290; Potency, µM (top dose mostly 130 µM), inactives show top-dose activity change, negative = inhibition, usual class: inhibitors; recombinant TDP1, AlphaScreen DNA substrate cleavage; also: nearly all actives have a fitted effect of over 40% in size
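AlphaScreen read-out: signal falls as enzyme removes the 3' tyrosine-FITC from a 5'-biotinylated DNA oligo (15 nM, 5 min, RT). Enzyme was E. coli-made recombinant Tdp1 at 1 nM, exposed to compound for 15 min beforehand; beads 10 ug/ml, 10 min.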
* hit, by the source's call; ? = inconclusive; . = no result shown; [ ] = dose if it differs, or a comment. Calls follow the shape of the dose curve; as a rule, active = well fitted curve in the direction sought with a large enough effect; inconclusive = small, poorly fitted or top-dose-only effect, or another doubt; inactive = no such curve, though single readings can be large; an effect the other way counts as inactive or inconclusive. % is scaled to controls: 0 for no effect and ±100 for the full control effect; potency is read from the fitted curve at half-maximal effect.

SMILES | DT40 TDP1 CPT | TDP1 cell noCPT | PLK1 PBD block | VDR inh | GCN5L2 inh | TDP1 inh
CC(C)(C)OC(=O)N1CCC(CC2CC(c3cccc(Br)c3)=NO2)(C(=O)NCC2CCCCC2)CC1 (stereo not given) | ? | 16µM* | 0% | -2% | -9% | .
Cc1ccc(NS(=O)(=O)c2cccc(C(=O)NC3CCN(Cc4ccccc4)CC3)c2)cc1 | 4.1µM* | 5.8µM* | 3% | -7% | . | .
CC(C)CC1C(=O)N(Cc2cn(CCC3OCCCO3)nn2)CCS(=O)(=O)N1Cc1ccc(-c2ccc(Cl)cc2)cc1 (stereo not given) | ? | ? | 1% | . | . | .
COc1ccc(CNC(=O)CCc2c(C)nn(-c3ccc(N4CCCCC4)nn3)c2C)c(OC)c1 | ? | ? | . | 9% | 1% | 7%
CC1=C(C(=O)N2CCOCC2)CC(CC(=O)NCCc2ccccn2)C(=O)N1Cc1ccccc1 (stereo not given) | -2% | 2% | -9% | . | . | .
CCCCNC(=O)C(CC)Sc1nnc(-c2cccc(F)c2)c(-c2cccc(F)c2)n1 (stereo not given) | 16µM* | ? | . | 8% | -2% | 5%
Cc1[nH]c2ccccc2c1/C=N/NC(=O)CCC(=O)NCc1ccccc1 | ? | ? | 12µM* | -21% | -6% | 5%
COc1cccc(CC(NC(C)=O)C(=O)NC2CCN(C(=O)c3ccc(Cl)cc3)CC2)c1OC (stereo not given) | 10% | 3% | -7% | 17% | -2% | .
C=CC[C@H](CC(=O)NCCO)C(=O)NCCOC(=O)[C@@H](CC=C)Cc1ccc(F)cc1 | -3% | -12% | -3% | -4% | 0% | 0%
CCc1nnc(NC(=O)CCC(=O)NC2CCCCCCC2)s1 | -2% | 2% | -9% | 3% | -2% | 5%
COc1ccc(CCNC(=O)CSCc2ccc([N+](=O)[O-])cc2)cc1OC | 26µM* | 26µM* | 9.5µM* | ? | 3% | 5%
O=C(Nc1ccc2c(c1)OCCO2)c1cc(-c2ccccc2)nc2ccccc12 | ? | 23µM* | -8% | 5% | -9% | 4%
Cc1ccc(Oc2c(C(F)(F)F)oc3c(CN4CCCCC4C)c(O)ccc3c2=O)cc1 (stereo not given) | ? | 26µM* | . | 36% | -15% | .
CN(C)c1ccc(-c2cc(NC=O)c3ncc(-c4ccc(F)c(Cl)c4)n3c2)cc1 | ? | ? | 1% | . | . | .
O=C(CSc1nnc(CNc2ccc(F)cc2)o1)N1c2ccccc2Sc2ccccc21 | 21µM* | 26µM* | -6% | -5% | -21% | 9%
O=C(NCc1cccnc1)C(=O)NCC1OCCCN1S(=O)(=O)c1cc(F)ccc1F (stereo not given) | -4% | 2% | 4% | . | . | .
CC1(C)OC(C(O)(c2cccc3c2oc2ccccc23)c2cccc3c2oc2ccccc23)C(C(O)(c2cccc3c2oc2ccccc23)c2cccc3c2oc2ccccc23)O1 (stereo not given) | . | . | . | . | . | 8%[21 µM]
c1ccc(Nc2nc(-c3ccoc3)nc3ccccc23)cc1 | ? | ? | . | 28µM* | ? | .
Cc1ccc(C(=O)c2oc3ccccc3c2NC(=O)c2cc(-c3cc(C)ccc3O)n[nH]2)cc1 | 16µM* | 13µM* | -20% | -16% | -4% | .
CCS(=O)(=O)c1ncc(N(Cc2cccc(F)c2)Cc2ccco2)c(C(=O)Nc2ccccc2Cl)n1 | ? | 6.5µM* | . | -1% | 2% | 8%
CCC(=O)NC(=S)Nc1ccc(NC(=O)COc2ccc(Cl)c(C)c2)cc1 | 13µM* | 16µM* | -11% | -18% | 0% | -2%
CC(C)(C)c1ccc(S(=O)(=O)c2cn(CC(=O)Nc3ccccc3)c3ccccc3c2=O)cc1 | ? | ? | . | ? | -2% | 4%
Nc1c(C(=O)Nc2ccc(Br)cc2)sc2nc(N3CCOCC3)c3c(c12)CCCC3 | 21µM* | ? | -12% | . | . | .
COc1ccc(N2CCN(CC(O)COc3ccc(F)cc3)CC2)cc1 (stereo not given) | ? | -13% | -4% | 23% | 12% | .
CN(C(=O)CSc1nc2ccccc2n1CC(=O)N(C)c1ccc(F)cc1)c1ccccc1 | 18µM* | 21µM* | . | 9% | -1% | 4%
SMILES | DT40 TDP1 CPT | TDP1 cell noCPT | PLK1 PBD block | VDR inh | GCN5L2 inh | TDP1 inh
NC(=O)CC(NC(=O)c1ccc(Br)cc1)c1ccc(N2CCCCCC2)c([N+](=O)[O-])c1 (stereo not given) | 16µM* | 16µM* | -4% | 15% | ? | .
CC(=O)c1cccc(OC(=O)c2cc(S(=O)(=O)N3CCOCC3)ccc2N2CCCC2)c1 | ? | ? | 1% | 17% | -4% | 2%
Fc1cccc(Nc2nc(-c3ccncc3)nc3ccccc23)c1 | . | . | . | -10% | -11% | 5%
CCc1nc2ccc(C(=O)NCCCN(C)C)cn2c1N(CC)CCOC | 2% | 2% | 0% | . | . | .
COc1ccc(CNS(=O)(=O)c2cc3c4c(c2)C(C)C(=O)N4CCC3)cc1 (stereo not given) | -27% | ? | 0% | 7% | -8% | 3%
COc1ccc(-n2nc3c(N4CCC(C(=O)NCc5ccccc5C)CC4)nnc(C)c3c2C)cc1 | 18µM* | 7.3µM* | -10% | -8% | -4% | -13%
CCOC(=O)c1sc(NC(=O)CSc2nc(C)cc(C)n2)c(C#N)c1C | ? | -27% | -11% | 8% | 0% | -2%
COc1ccc(N2CCN(Cc3cc(=O)c(OCC(=O)NC4CCCC4)co3)CC2)cc1 | -10% | -17% | -1% | -23% | -15% | -1%
Cc1nn(Cc2ccc(Cl)cc2Cl)c(C)c1NC(=O)NC12CC3CC(CC(C3)C1)C2 | 21µM* | 18µM* | -22% | -14% | -10% | 1%
COc1ccc(CCN2C(=O)c3cccc4cccc(c34)C2=O)cc1OC | -22% | ? | -4% | ? | -6% | -2%
CC1(C)CC(=O)C2=C(C1)OC(N)=C(C#N)C21C(=O)N(CN2CCOCC2)c2ccccc21 (stereo not given) | -23% | -7% | -3% | -5% | -6% | 1%
Fc1ccc(C(c2nnnn2C2CCCCC2)N2CCCC2)cc1 (stereo not given) | -1% | -25% | -2% | 5% | -4% | 6%
CC(NC(c1ccccc1)c1ccccc1)C(=O)N1CCCc2ccccc21 (stereo not given) | 12µM* | 10µM* | -7% | -5% | -5% | -8%
O=c1c(-c2cccc(Cl)c2)nc2cncnc2n1Cc1ccccc1 | ? | 6% | . | -29% | -14% | .
